Compound activity deposited in PubChem BioAssay by National Center for Advancing Translational Sciences (NCATS).
Six1-Eya2 inh: qHTS Assay for Inhibitors of the Six1/Eya2 Interaction. 360,000 tested, 0.56% active. Homeobox protein SIX1 (Homo sapiens) + Protein phosphatase EYA2 (Homo sapiens), …. activity change, % (no concentration beside the values). AlphaScreen GST-Six1/His-Eya2 binding, biochemical; active compounds read low; in the data active = activity change below about -65%; inconclusive = mostly about -30% to -63%; also: % is scaled to controls: 0 for no effect and ±100 for the full control effect
Target sequence (O00167 whole entry, looked up): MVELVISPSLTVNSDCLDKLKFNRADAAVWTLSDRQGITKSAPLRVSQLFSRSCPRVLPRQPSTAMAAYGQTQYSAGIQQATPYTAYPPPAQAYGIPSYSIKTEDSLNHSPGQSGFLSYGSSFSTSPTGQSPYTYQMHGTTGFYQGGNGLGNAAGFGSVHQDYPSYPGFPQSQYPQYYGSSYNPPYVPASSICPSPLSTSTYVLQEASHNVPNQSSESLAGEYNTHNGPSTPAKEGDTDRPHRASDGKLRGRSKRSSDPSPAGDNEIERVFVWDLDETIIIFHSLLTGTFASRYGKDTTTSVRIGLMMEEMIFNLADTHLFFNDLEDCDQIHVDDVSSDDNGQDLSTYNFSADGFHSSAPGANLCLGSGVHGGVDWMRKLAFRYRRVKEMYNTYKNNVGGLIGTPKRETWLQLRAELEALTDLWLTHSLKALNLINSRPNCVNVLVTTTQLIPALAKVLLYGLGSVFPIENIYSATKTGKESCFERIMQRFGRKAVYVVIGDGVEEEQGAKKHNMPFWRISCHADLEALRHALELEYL
Target sequence (Q15475 whole entry, looked up): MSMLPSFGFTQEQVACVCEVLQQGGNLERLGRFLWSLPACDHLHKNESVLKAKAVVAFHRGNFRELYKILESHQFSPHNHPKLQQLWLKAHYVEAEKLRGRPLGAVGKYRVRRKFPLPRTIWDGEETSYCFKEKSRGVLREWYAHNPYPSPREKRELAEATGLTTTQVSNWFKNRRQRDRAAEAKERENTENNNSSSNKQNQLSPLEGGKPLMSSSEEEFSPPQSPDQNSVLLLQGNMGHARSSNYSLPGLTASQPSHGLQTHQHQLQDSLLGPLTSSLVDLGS
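Homogeneous AlphaScreen proximity assay pairing GST-Six1 with His-tagged Eya2 (added as 5X mix: 250 nM and 500 nM) in 50 mM Tris pH 8.0, 300 mM NaCl, 1 mM TCEP. Glutathione donor and nickel acceptor beads; 1 h, 37 °C, dark.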
ATXN viability: Viability Counterscreen for Primary qHTS for Inhibitors of ATXN expression; S2 cells (HEK-293 line with an ATXN2-luciferase reporter) viability, CellTiter-Fluor protease fluorescence, 24 h; Potency, µM (titrated, usually from 56.7 µM), actives largely listed as cytotoxic; 400,000 tested, 0.49% active; AID 651635, 2014; also: potency is read from the fitted curve at half-maximal effect; nearly all actives have a fitted effect of over 40% in size
HepG2 viability: qHTS for Inhibitors of TGF-b: Cytotox Counterscreen | 410,000 tested, 0.76% active | Potency, µM (titrated, usually from 46.1 µM), without a hit: at the highest dose activity change, negative = cytotoxicity, most hits filed as cytotoxic | HepG2 CAGA-GFP viability, ATP luminescence, 18 h; also: potency is read from the fitted curve at half-maximal effect
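CellTiter-Glo luminescence gave cytotoxicity after 18 hours at 37 degrees C. The cells were HepG2 CAGA-GFP in 1% FBS DMEM, stimulated with 500 pg/mL TGF-beta after compound addition. %Activity was normalised to no-cell wells (complete cell-killing) and DMSO (no toxicity), and curves were fitted and classified.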
TGFb inhibitor: qHTS for Inhibitors of TGF-b; AID 588855, 2011; HepG2 CAGA-GFP TGF-b/SMAD3 reporter, GFP fluorescence, 18 h; TGF-beta stimulated, 500 pg/mL final; Potency, µM (titrated, usually from 46.1 µM), without a hit: top-dose activity, negative = inhibition, hits mostly inhibitors; 410,000 tested, 1.2% active; also: potency is read from the fitted curve at half-maximal effect; % is scaled to controls: 0 for no effect and ±100 for the full control effect; nearly all actives have a fitted effect of over 65% in size
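Using HEPG2 CAGA-GFP reporter cells at 1000 cells/well, we pinned test compounds, stimulated with recombinant TGF-beta (500 pg/mL final) and measured total well GFP after 18 h.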
ATXN2 expr inh: Primary qHTS for Inhibitors of ATXN expression; AID 1745845, 2022; 360,000 tested, 0.72% active; Potency, µM (titrated, usually from 57 µM), for inactives: top-dose activity change, negative = inhibition, hits mostly inhibitors; HEK-293 ATXN2-luciferase reporter, luminescence, 24 h; also: potency is read from the fitted curve at half-maximal effect; % is scaled to controls: 0 for no effect and ±100 for the full control effect; nearly all actives have a fitted effect of over 55% in size
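ATXN2-luciferase reporter cells (luciferase flanked by upstream and downstream ATXN2 gene portions) were treated 24 h at 37 °C with compounds at up to 57 uM. SteadyGlo luminescence gave expression; GF-AFC fluorescence gave viability.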
CtBP-E1A blk: qHTS Assay for Inhibitors of the CtBP/E1A Interaction | activity change, % (no concentration beside the values) | CtBP / adenovirus E1A interaction (AlphaScreen) | AlphaScreen GST-E1A/His-CtBP binding, 1536-well; active compounds read low | 340,000 tested, 0.49% active | AID 651724, 2012; in the data active = activity change below about -65%; inconclusive = mostly about -30% to -63%; also: % is scaled to controls: 0 for no effect and ±100 for the full control effect
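AlphaScreen with 125 nM GST-E1A and 125 nM His-CtBP (5X stocks) in Tris pH 8.0, 300 mM NaCl, BSA, Tween 20, TCEP. Compounds preincubated 2 h at 37 deg C, then glutathione donor/nickel acceptor beads added for 1 h at 37 deg C in dark.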
Active calls of the source: *; i = inactive; ? = inconclusive; . = no result shown; [ ] = remark or other dose. Compounds with a hit are over-represented: about 2.8% of the library has one in this group of screens. Unless noted, calls follow the shape of the dose curve; as a rule, active = well fitted curve in the direction sought with a large enough effect; inconclusive = small, poorly fitted or top-dose-only effect, or another doubt; inactive = no such curve, though single readings can be large; an effect the other way counts as inactive or inconclusive.

SMILES | Six1-Eya2 inh | ATXN viability | HepG2 viability | TGFb inhibitor | ATXN2 expr inh | CtBP-E1A blk
CCN(CC)c1ccc(NC(=O)c2cnn3c(C(F)F)cc(-c4ccccc4)nc23)cc1 | . | . | 13% | 9% | . | .
Cc1ccc(CN2C[C@H](Sc3ccccn3)C[C@H]2C(=O)Nc2ccc3sc(C)nc3c2)cc1 | . | i | . | . | . | .
Cc1cc(NC(=O)c2ccc(Cn3nc(C)c(Br)c3C)o2)no1 | -70* | i | -13% | -2% | ? | -29
Cc1cc(C(C)(C)C)oc1C(=O)N(CC(=O)NC1CCCC1)c1ccc(F)cc1 | -6 | i | -30% | ? | -21% | 14
CCc1cc(C(=O)NNC(=O)CCN2CCN(c3ccccc3)CC2)sc1C | -5 | i | -30% | -11% | 4% | 1
O=[N+]([O-])c1ccc(COc2ccc(-c3[nH]ncc3-c3ccc(Cl)cc3)c(O)c2)cc1 | -13 | ? | -87% | ? | ? | 1
Cc1c(NC(=S)N/N=C\c2ccccc2O)c(=O)n(-c2ccccc2)n1C | -90* | ? | -8% | 0% | -35% | 32
CCN(CC)CCCNC(=O)CN1C(=O)CCn2nc(-c3cn(C)c4ccccc34)cc21 | . | i | 2% | 29% | -5% | .
Cn1cc(C[C@@H](N)C(=O)O)c2ccccc21 | . | . | . | . | -4%[25.6 µM] | .
CC1(C)CC(N=c2cc(-c3ccccc3)oc3ccc(Cl)cc23)CC(C)(C)N1 | -10 | i | 16µM* | ? | 1%[11.3 µM] | -6
CCCC1Cc2[nH]c(=O)c(C#N)cc2CO1 (configuration not stated) | 8 | i | 5% | -1% | 11% | -70*
C=CC[C@@H](CC(=O)N[C@H](CO)Cc1ccccc1)C(=O)N[C@H](COC(=O)[C@H](CC=C)CC(=O)OC(C)(C)C)Cc1c[nH]c2ccccc12 | -13 | 28µM* | -38% | 16µM* | ? | 0
CCN1/C(=C/c2ccc3cc(C)cc(C)c3[n+]2CC)Sc2cc(C)ccc21 | -5 | ? | -117% | 157% | ? | 0
Cc1cnc(NC(=O)Nc2cc(Br)c(C)cc2OC[C@@H]2CNCCO2)cn1 | . | . | . | . | 1.2µM* | .
CCN(CC)CCN1CCN(c2cncc(-c3ccc4ccccc4c3)n2)CC1 | -11 | ? | 13µM* | ? | -23% | -16
CC(=O)c1ccc(Nc2ccc([N+](=O)[O-])c3nonc23)cc1 | -9 | ? | -19% | 11µM* | . | .
Cc1c(N=C2NC(=O)/C(=C/c3ccc(O)cc3)S2)c(=O)n(-c2ccccc2)n1C | -3 | ? | 10µM* | 0% | 4% | 18
Brc1ccc(CNCCCSc2nnnn2-c2ccccc2)cc1 | . | . | -92% | . | . | .
CCC1CN(CC(=O)NC(C)CO)Cc2cc(OC)ccc2O1 (configuration not stated) | . | i | . | . | . | .
O=C(O)c1ccc2c(c1)nc(Nc1cccc(Cl)c1)c1ccncc12 | . | . | . | . | 9.7µM* | .
Cc1cccc(C2=NN(c3ccccc3)[C@H](CO)[C@H]2c2ccc(F)cc2)c1 | 73 | . | -93% | 20µM* | 0% | 71
O=C(C[C@H]1C[C@@H]2c3cc(NC(=O)c4ccc5c(c4)OCO5)ccc3O[C@@H]2[C@H](CO)O1)NCc1cc(F)ccc1F | -70* | ? | -10% | -3% | -10% | -67*
Cc1ccc(-n2nc(C(=O)N3CCN(c4ccc(F)cc4)CC3)c(=O)n(C)c2=O)cc1 | . | i | -2% | -22% | 4% | .
Cc1ccc(-n2nc(CO)c(C(=O)NCc3ccccn3)n2)cc1C | . | . | -15% | -40% | . | .
O=C(/C=C/c1cccc(F)c1)c1ccc(N2CCOCC2)cc1 | 12 | i | -123% | 13µM* | 0% | 4
SMILES | Six1-Eya2 inh | ATXN viability | HepG2 viability | TGFb inhibitor | ATXN2 expr inh | CtBP-E1A blk
Cc1occc1C(=O)N/N=C/c1ccc2c(c1)OCO2 | -4 | i | 11µM* | 0% | ? | 7
O=C(Nc1cccc(S(=O)(=O)Nc2ccc(Cl)cc2)c1)c1ccc(Cl)nc1 | -3 | ? | -41% | 14µM* | ? | -6
NC(=S)N/N=C\c1ccccc1OCc1ccccc1 | -1 | i | -59% | ? | -14% | -12
O=C(Nc1ccc(Cl)c(C(F)(F)F)c1)c1ccncc1 | 1 | i | -15% | 0% | -25% | 0
COc1ccc2[nH]c(C)c(C(=O)CNc3nccs3)c2c1 | . | . | 14% | 8% | . | .
Cc1ccc(CNc2ncnc3sc(C(=O)N4CCCC(C(N)=O)C4)c(C)c23)o1 (configuration not stated) | . | i | . | . | . | .
COc1cc(C(=O)N/N=C/c2cc([N+](=O)[O-])cs2)cc(OC)c1OC | ? | i | -5% | -23% | 1% | -72*
COc1cccc(CN2CCCC(c3nc(C)ncc3-c3ccc(F)cc3)C2)c1OC (configuration not stated) | . | i | . | . | . | .
CCCCCS(=O)(=O)c1oc(-c2cccs2)nc1S(=O)(=O)c1ccc(C)cc1 | . | . | -104% | 7.9µM* | . | .
O=C(NCCc1ccccn1)c1cnn(-c2ncc3c(n2)-c2ccccc2CC3)c1C1CC1 | . | i | . | . | . | .
CCn1cc(C(=O)NCc2ccncc2)c(=O)c2cc(F)c(N3CCN(C(=O)c4ccco4)CC3)cc21 | -5 | i | -7% | -18% | 0% | -3
Cc1oc(-c2ccccc2Cl)nc1CS(=O)(=O)CC(=O)NC(C)CCc1ccccc1 (configuration not stated) | . | ? | -14% | 10µM* | ? | .
Cn1nnnc1SCCCNCc1cccc(OCc2ccccc2Cl)c1 | . | ? | -81% | 10µM* | ? | .
Cn1c(=O)oc2cc(S(=O)(=O)Nc3ccc(Cl)cc3)ccc21 | 3 | i | -1% | 9% | -4% | 7
CCc1ccc(-n2c(=O)c3cccnc3n2CC(=O)N(CC)c2cccc(C)c2)cc1 | . | . | -98% | ? | . | .
COc1ccc(C(=O)c2no[n+]([O-])c2C(=O)c2ccc(OC)cc2)cc1 | 5 | 28µM* | -95% | ? | ? | 2
COc1cc2[nH]c(=O)n(CCCCCC(=O)N3CC=C(c4ccccc4)CC3)c(=O)c2cc1OC | ? | ? | -27% | -25% | ? | -93*
COc1ccc(OC)c(NC(=O)c2c(NCc3ccc(N(C)C)cc3)sc3c2CCCC3)c1 | . | 22µM* | -51% | 0% | ? | .
CCn1nc(C)cc1C(=O)Sc1ccc(Cl)cc1Cl | 4 | i | -23% | ? | -27% | 0
CCc1ccccc1NC(=O)C1CCCN(C(=O)c2cnn(-c3ccccc3)c2-n2cccc2)C1 (configuration not stated) | . | i | -21% | ? | -3% | .
CCCNC(=O)NCCc1c(C)[nH]c2ccccc12 | 6 | i | -8% | 4% | 4% | -9
